In all, about 13,000 compounds went through this assay and about 3,200 (25%) showed an effect of 50% or more. This is one part of the list.
The molecules below were run on P. falciparum stage V gametocytes. Conditions: 48 h, 5 µM; inhibitor.
Design: BacTiter-Glo ATP luminescence viability of purified stage V gametocytes in 384-well plates, per cent inhibition versus DMSO
In the case of `O=C(CCCCCNC(=O)c1ccc(O)c(-c2ccc(Cl)c(Cl)c2)c1)NCCN1CCOCC1` [TCMDC-140848], the “% Inhibition” value is reported as 9.445%.
`CN(CCCc1c[nH]c2ccccc12)CCC1CCC(NC(=O)/C=C/c2ccc(Cl)c(Cl)c2)CC1` (stereo not drawn) [TCMDC-139449] was tested, and the “% Inhibition” value was -10.77%.
For `Cn1cc(C2CCN(CCCCNC(=O)c3sc(-c4ccc(C(F)(F)F)cc4)nc3CO)CC2)c2ccccc21` [TCMDC-138778], the “% Inhibition” value was -59.88%.
For `COc1ccc(NC(=O)/C=C/c2cc(F)cc(C(F)(F)F)c2)cc1OCCN(C(C)C)C(C)C` [TCMDC-140669], the “% Inhibition” value was -66.83%.
`COc1cccc(NC(=O)COc2ccc(C(=O)Nc3nc4ccccc4[nH]3)cc2)c1` [TCMDC-125060] was tested, and the “% Inhibition” value was -14.04%.
In the case of `Cc1cccc(C(=O)N2CCN(Cc3cccc(NC(=O)c4cccs4)c3)CC2)c1` [TCMDC-136328], the “% Inhibition” value is reported as 7.958%.
With `O=S(=O)(c1c(Cl)cc(Cl)cc1Cl)N1CCCCC(c2ccc(F)c(F)c2)=N1` [TCMDC-135420] the “% Inhibition” value was -45.8%.
`Nc1c2c(nc3ccc(NC(=O)CCCc4ccccc4)cc13)CCCC2` [TCMDC-139057] was tested, and the “% Inhibition” value was 98.45%.
In the case of `COc1ccc(CCNCCCCCCNCCc2ccccc2Cl)cc1OC` [TCMDC-131273], the “% Inhibition” value is reported as 87.94%.
With `COCCN1CCN(Cc2cccc(-c3ccc(-c4nc5ccccc5[nH]4)cc3)c2)CC1` [TCMDC-133023] the “% Inhibition” value was -14.55%.
With `O=S(=O)(NCCN1CCCC1)c1cccc(-c2ccccc2CNC2Cc3ccccc3C2)c1` [TCMDC-132212] the “% Inhibition” value was 102.4%.
In the case of `CCc1cn2c3c(cc(C(=O)N[C@@H](Cc4ccccc4)[C@H](O)CNCc4ccccc4C)cc13)N(C)S(=O)(=O)CC2` [TCMDC-135922], the “% Inhibition” value is reported as -22.32%.
For `CC(=O)Nc1nc(C(=O)Nc2cccc(-c3cccc(-c4nc5ccccc5[nH]4)c3)c2)cs1` [TCMDC-137121], the “% Inhibition” value was -11.21%.
`OC(CNCCCc1ccccc1)c1cc(OCc2ccccc2)cc(OCc2ccccc2)c1` (stereo not shown) [TCMDC-132033] was tested, and the “% Inhibition” value was 38.73%.
For `Cn1c(=O)c2nc(-c3ccc(Cl)cc3)nnc2n(CCCC#N)c1=O` [TCMDC-138537], the “% Inhibition” value was 18.59%.
In the case of `Cc1ccc(NC(=O)c2ccc3ncccc3c2)cc1OC1CCN(C(C)C)C1` (stereo not drawn) [TCMDC-133739], the “% Inhibition” value is reported as 24.97%.
With `C[C@@H](CNc1ccnc(Nc2ccc3[nH]c(=O)[nH]c3c2)n1)c1ccccc1` [TCMDC-136803] the “% Inhibition” value was -37.25%.
In the case of `COc1ccc2nccc([C@@H](O)CN3CCC(NCCOc4ccccc4[N+](=O)[O-])CC3)c2c1` [TCMDC-140711], the “% Inhibition” value is reported as 39.45%.
In the case of `c1ccc(Oc2ccc(Nc3ccnc4cc(-c5cccc(CNCCN6CCOCC6)c5)ccc34)cc2)cc1` [TCMDC-138474], the “% Inhibition” value is reported as 52.49%.
For `O=c1ccc(-c2nc3cc(Cl)c(Cl)cc3n2Cc2ccc(Cl)cc2Cl)c[nH]1` [TCMDC-124041], the “% Inhibition” value was 6.921%.
For `Cc1ccc(C(=O)N2CCc3cc4nccc(N5CCN6CCC[C@H]6C5)c4cc32)cc1` [TCMDC-140036], the “% Inhibition” value was -10.33%.
With `Cc1cc(NCCc2cccc(F)c2)nc(/N=C(\N)Nc2cccc(C(F)(F)F)c2)n1` [TCMDC-138508] the “% Inhibition” value was 57.1%.
`CNCCNCc1cccc(-c2ccc(-c3nc4ccccc4[nH]3)cc2)c1` [TCMDC-132839] was tested, and the “% Inhibition” value was 24.41%.
For `Cn1c(N)c(C(=O)CSc2nnc(-c3cccs3)n2Cc2ccccc2)c(=O)n(C)c1=O` [TCMDC-124496], the “% Inhibition” value was -5.537%.
In the case of `COc1cc2c(cc1N1CCN(C)CC1)N(C(=O)Nc1ccc(-c3ccncc3)c(Cl)c1Cl)CC2` [TCMDC-139163], the “% Inhibition” value is reported as -33.93%.
For `CN1CCC(N2CCN(Cc3ccc(-c4cccc(-c5nc6ccccc6[nH]5)c4)cc3)CC2)CC1` [TCMDC-133881], the “% Inhibition” value was 56.17%.
With `CCCC(C)Nc1nc(C)cc(NCCC(=O)Nc2ccccc2)n1` (stereo not shown) [TCMDC-134763] the “% Inhibition” value was 23.15%.
`N#Cc1ccccc1Sc1ccccc1C(=O)Nc1ccc2ccccc2n1` [TCMDC-125464] was tested, and the “% Inhibition” value was 33.3%.
`CCCCCCCn1c2c(c(=N)c3c1CCC3)CCCC2` [TCMDC-125606] was tested, and the “% Inhibition” value was 41.76%.
`CC(Cc1ccc(S(=O)(=O)N(C(C)C)C(C)C)cc1)NCC(O)c1cccc(C(F)(F)F)c1` (stereo not shown) [TCMDC-131526] was tested, and the “% Inhibition” value was 19.58%.
With `CCCCCCc1cc2cc(-c3nc(-c4ccc(OC)cc4)cs3)c(=O)oc2cc1O` [TCMDC-124081] the “% Inhibition” value was -11.41%.
In the case of `O=C(Nc1ccc2c(c1)CCN2C1CCN(Cc2ccc(C(F)(F)F)cc2F)C1)c1ccco1` (stereo not shown) [TCMDC-135070], the “% Inhibition” value is reported as -51.15%.
`COC(=O)c1cccc(OCCNC2CCN(C[C@H](O)c3ccnc4ccc(OC)cc34)CC2)c1` [TCMDC-140710] was tested, and the “% Inhibition” value was -10.21%.
For `COc1ccc2nccc([C@H](O)CN3CCC(NCc4cc(C)c5c(c4)OCCO5)CC3)c2n1` [TCMDC-136075], the “% Inhibition” value was 22.49%.
For `Cc1ccccc1C1CCN(C2CCC(NC(=O)/C=C/c3cccc(F)c3)CC2)CC1` (stereo not shown) [TCMDC-133505], the “% Inhibition” value was -47.31%.
With `CS(=O)(=O)c1ccc(CCNCc2ccc(-c3ccc(CNC4CCN(Cc5ccccc5)CC4)cc3)nc2)cc1` [TCMDC-141614] the “% Inhibition” value was 33.12%.
`CCCCCN1CCC(NC(=O)c2ccc(C(=O)Nc3ccc(C(C)C)cc3)cc2)C1` (stereo not shown) [TCMDC-136744] was tested, and the “% Inhibition” value was -20.17%.
In the case of `COc1cc(C(=O)NCCCN2CCN(c3cccc(Cl)c3)CC2)ccc1-c1nc2cc(Cl)c(F)cc2[nH]1` [TCMDC-140095], the “% Inhibition” value is reported as -11.24%.
In the case of `COc1ccc2nc(C)cc(NN=Cc3ccncc3)c2c1` [TCMDC-142017], the “% Inhibition” value is reported as 88.79%.
`COc1nc(-n2ccc(=N)cc2)nc2ccccc12` [TCMDC-131303] was tested, and the “% Inhibition” value was 8.489%.
In the case of `CC1(C)N=C(N)N=C(N)N1OCc1cc(Cl)c(Cl)cc1CON1C(N)=NC(N)=NC1(C)C` [TCMDC-131611], the “% Inhibition” value is reported as -27.6%.
In the case of `CCc1cc2c(Sc3nc4ccccc4[nH]3)ncnc2s1` [TCMDC-124553], the “% Inhibition” value is reported as 60.6%.
In the case of `Cc1[nH]c(C)c(-c2ccc(Cl)cc2)c(=O)c1I` [TCMDC-137424], the “% Inhibition” value is reported as 41.94%.
